# Screening results: PubChem BioAssay, several laboratories
# SKKanGAS inh = inhibitors of SKKanGAS S. pyogenes growth in kanamycin (SK-promoter or general growth effect); BacTiter-Glo, 6 h; inhibition, % at 7.5 µM; 1.3% of 300,000 active; AID 1662;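 active = mean replicate score, as percent of positive control median, at least 50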;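 also: strain carries kanamycin resistance gene driven by streptokinase promoter and grows in 40 µg/ml kanamycin; loss of luminescence reflects streptokinase promoter inhibition or plain growth inhibition; 0% = median of DMSO wells and 100% = positive control at its reference dose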
# IDE inh = cellular human IDE inhibition; HEK cells, FAbetaB cleavage, fluorescence polarization; inhibition, % at 5.59 µM; P14735; 0.41% of 320,000 active; AID 434962;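 active = percent inhibition above the average of all tested compounds plus 3 SD, set per screening campaign, cut at about 16% in these data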;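 also: IDE supplied by intact live HEK cells; FP after avidin binding of uncleaved biotin substrate so inhibition keeps polarization high; 0% = DMSO wells and 100% = 60 µM reference IDE inhibitor Ii1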
# Granule exo inh = blocks lytic granule exocytosis; TALL-104 LAMP-1 surface exposure, flow cytometry; cells stimulated with thapsigargin and PMA; 0.66% of 360,000 active; inhibition, % at 10 µM;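 active = inhibition above about 55%, limit read from the data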
# PP5 inh = blocks human protein phosphatase 5 activity. P53041. purified PP5c, OMFP substrate fluorescence. inhibition, % at 6.7 µM. 0.18% of 320,000 active. AID 1987;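 active = inhibition above the campaign's mean inhibition across all tested compounds plus 3 SD, cut at about 9.5% in these data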;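 also: 0% = DMSO only and 100% = 100 µM cantharidin control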
# Target sequence (P53041 whole entry, looked up): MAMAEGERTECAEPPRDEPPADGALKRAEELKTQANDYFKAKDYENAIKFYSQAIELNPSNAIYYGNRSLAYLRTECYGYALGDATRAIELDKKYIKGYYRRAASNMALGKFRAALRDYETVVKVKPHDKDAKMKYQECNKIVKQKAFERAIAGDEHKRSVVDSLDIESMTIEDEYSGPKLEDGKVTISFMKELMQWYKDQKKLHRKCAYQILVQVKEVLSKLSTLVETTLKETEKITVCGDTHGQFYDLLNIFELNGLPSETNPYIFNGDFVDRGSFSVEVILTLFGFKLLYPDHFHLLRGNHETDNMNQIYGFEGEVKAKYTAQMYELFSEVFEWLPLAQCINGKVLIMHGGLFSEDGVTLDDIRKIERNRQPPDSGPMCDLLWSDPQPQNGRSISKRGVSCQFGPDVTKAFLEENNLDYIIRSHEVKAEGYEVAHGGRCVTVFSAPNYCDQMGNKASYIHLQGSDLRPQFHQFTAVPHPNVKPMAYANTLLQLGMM
# PP1 counter = PP1-alpha (human) inhibition in PP5 counter-screen | AID 2235 | inhibition, % at 6.7 µM | P62136 | 0.9% of 320,000 active | purified PP1alpha, OMFP fluorescence;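 active = inhibition above the mean inhibition of all tested compounds plus 3 SD, computed separately for each screening campaign, cut at about 15% in these data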
# IDE cell activ = activators of human insulin-degrading enzyme in cells | HEK cells, FAbeta-B cleavage, fluorescence polarization; 0% vehicle, 100% cell-free pure enzyme wells | P14735 | activation, % at 5.96 µM | 0.073% of 340,000 active;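 active = activation above the mean of all tested compounds plus 3 SD, set per screening campaign, cut at about 17% in these data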
# * = called active by the depositor; · = no result shown. Rows were chosen to be rich in hits. Some 2.8% of all compounds tested hit in one or more screens of this group.
SMILES,SKKanGAS inh,IDE inh,Granule exo inh,PP5 inh,PP1 counter,IDE cell activ
O=C(N/N=C/c1ccncc1)c1sc2ccccc2c1Cl,-6,-3,-2,-2,1,-6
CCCCC[n+]1ccn(C2=C([O-])c3ccccc3C(=O)/C2=N\S(=O)(=O)c2ccc(Br)cc2)c1,97*,-4,27,4,-2,8
COc1ccc(CN2C(=O)C(CC(C)C)Nc3ncnc(N4CCCCC4)c32)cc1 (centres undefined),-1,-4,-14,3,16*,8
Cc1ccc(-c2cc(C(=O)NCc3ccco3)c3ccccc3n2)o1,5,8,4,-4,15*,-7
COc1ccc2c(c1)cc1c(=O)n(CC(=O)NCCCN3CCOCC3)nc(C)n12,-1,-1,-2,2,0,-1
Cn1c(C(=O)N2CCN(c3ccc([N+](=O)[O-])cc3)CC2)cc2c(=O)[nH]c3ccccc3c21,75*,·,0,·,·,-2
CCN1/C(=C/c2ccc3cc(C)ccc3[n+]2CC)Sc2cc(C)c(C)cc21,·,·,57*,·,·,-227
Cc1cc(/C=N/n2cnnc2)c(C)n1-c1ccc(Cl)cc1,-1,-2,1,3,-4,4
CCc1nc2ccc(C(=O)NCCCN(C)C)cn2c1N(CC)CCOC,·,·,7,·,·,·
O=C(COC(=O)/C=C/c1ccc(OC(F)F)cc1)NC1CCCCCCC1,17,1,-4,1,0,-1
CCCNC(=O)c1ccc(N2CCC3(CC2)CC(c2cccc(Br)c2)=NO3)c(NC(=O)c2ccccc2)c1,27,13,-1,2,16*,-11
CCOc1ccc(C(=O)NCC(=O)OCC(=O)c2ccc3c(c2)-c2ccccc2C3)cc1,-18,11,9,1,8,-11
CCc1ccc(/C=C/C(=O)c2cc(Br)ccc(=O)c2O)cc1,106*,-1,15,5,12,2
Cc1ccc(Cl)cc1N1CCN(C(=O)CSc2ccsc2[N+](=O)[O-])CC1,24,-2,-2,5,17*,3
CCCNC(=O)C(Cc1ccccc1F)NC(=O)c1ccc(C#N)cc1 (centres undefined),·,-2,-3,-1,-4,4
Cc1ccc(-c2cc3nc(-c4ccc(Br)cc4)cc(N)n3n2)cc1,75*,11,-1,6,4,4
Cc1cc(C)nc(NN=C2CCCC2)n1,-3,2,-1,2,-1,2
O=C(c1cccc(C(F)(F)F)c1)N1CCC(O)(CS(=O)(=O)Cc2ccccc2)CC1,-5,6,1,4,0,6
COc1cccc(OC)c1C(=O)Nc1cc(C)nn1-c1nc2ccccc2[nH]1,51*,9,3,2,-1,1
COC(=O)c1ccc(=O)c2nc3/c(=C/O)c(O)cc(=O)c3[nH]c12,·,-2,-4,2,49*,12
C=CCn1c(=O)c(C(=O)NCc2ccccc2)c(O)c2ccccc21,55*,0,0,3,3,2
Cc1ccc(N=Nc2ccc(O)c3ncccc23)cc1C,88*,-7,0,1,-1,2
CN(C)S(=O)(=O)c1ccc(-c2csc(N/N=C/c3ccco3)n2)cc1,-2,-5,102*,1,2,0
Cc1ccc(-c2csc(NC(=O)c3ccc([N+](=O)[O-])o3)n2)cc1,55*,0,18,3,0,9
Cc1c(Cl)cccc1N1C(=O)CC(Sc2ccccc2N)C1=O (centres undefined),·,·,-3,·,·,·
SMILES,SKKanGAS inh,IDE inh,Granule exo inh,PP5 inh,PP1 counter,IDE cell activ
CC1(O)C(c2ccccc2)=Nc2ccccc21 (centres undefined),·,·,0,·,·,·
COC(=O)c1ccc(CN(c2ccccn2)S(=O)(=O)c2ccccc2)cc1,-3,-2,0,4,-1,3
COc1cc(C(=O)NNC(=S)NC(=O)c2ccccc2C)cc(OC)c1OC,60*,1,12,0,-1,1
Cc1nnc(-c2cccc(Br)c2)c2cn(-c3ccc(Br)cc3)nc12,56*,3,-2,3,13,1
O=C(CSc1nnc2ccc(-c3ccc(F)cc3)nn12)N1CCCC1,-8,8,-5,1,-1,1
COC(=O)c1ccc(NC(=O)CSc2nncn2-c2ccccn2)cc1,-3,-1,-4,-1,-2,8
O=C(Nc1ccc(F)c(Cl)c1)[C@@H]1O[C@H](CO)[C@H](O)[C@H](O)[C@H]1O,·,·,-12,·,·,·
COc1ccc(-c2n[nH]c(C(F)(F)F)c2-c2cc3ccccc3o2)c(O)c1,99*,-2,9,6,3,10
COc1ccc2nc(-n3c(O)c(C4=c5ccccc5=NC4=O)[nH]c3=S)sc2c1,104*,-5,-4,3,15*,5
CCOc1ccc(NS(=O)(=O)c2cc(NC(=O)c3ccc(C)cc3)ccc2Cl)cc1,60*,4,20,5,-3,0
Clc1ccc2ccc3cccnc3c2n1,-4,·,4,·,·,3
O=C(CNC(=O)c1ccc(Br)cc1)NCC(=O)OCC(=O)c1ccc([N+](=O)[O-])cc1,-2,17*,-3,0,1,-5
FC(F)(F)c1nc(SCc2ccccc2)n[nH]1,3,-5,0,1,0,5
O=C(N/N=C/c1ccc(F)cc1)c1ccc(Br)cc1,-7,-1,-2,-1,-1,-3
CCn1cc(C(=O)O)c(=O)c2cc(F)c(N/N=C/c3ccccc3[N+](=O)[O-])cc21,79*,4,72*,-1,2,5
O=C1C=C(c2cccc3c2sc2ccccc23)C[C@@H](c2ccc(Cl)cc2)C1,·,6,21,1,-1,23*
CCOC(=O)C1=NN(C(=O)c2ccccc2)C(O)(c2ccc(C)cc2)C1 (centres undefined),7,0,5,1,2,-1
CC(C)(C)OC(=O)[C@H](Cc1ccccc1)NC(=O)c1nc[nH]c1C(=O)NCCCCCN,5,1,-4,1,0,4
COc1ccccc1NC(=S)N=Nc1c(O)[nH]c2ccc(Br)cc12,93*,-9,-3,3,8,0
CN(C)S(=O)(=O)c1cc(NC(=O)CN2CCN(c3ccccc3O)CC2)ccc1Cl,·,-9,1,-1,-2,3
CC(=O)Nc1ccc(S(=O)(=O)Nc2ccc(-n3cnnn3)cc2)cc1,·,-3,-4,0,-1,0
Cc1cccc(NC(=O)c2nc[nH]c2C(=O)N[C@@H](CC(C)C)C(=O)OC(C)(C)C)c1,100*,-1,-1,3,8,1
Cc1ccccc1OCCn1cnc2cc([N+](=O)[O-])ccc2c1=O,7,1,12,0,3,2
